# Screening data from PubChem BioAssay.
# FLuc counter: qHTS profiling assay for firefly luciferase inhibitor/activator using purifed enzyme and Km concentrations of substrates (counterscreen for miR-21 project); purified FLuc, Km substrates, luminescence inhibition; Potency, µM (highest dose often 57.5 µM), for the others: at the highest dose activity change, negative = inhibition, actives largely listed as inhibitors; 6.9% of 360,000 active; AID 588342, 2011;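 note: plate controls were vehicle for no effect and reference inhibitor for full effect; nearly all actives have a fitted effect of over 55% in size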
# Target sequence (P08659 whole entry, looked up): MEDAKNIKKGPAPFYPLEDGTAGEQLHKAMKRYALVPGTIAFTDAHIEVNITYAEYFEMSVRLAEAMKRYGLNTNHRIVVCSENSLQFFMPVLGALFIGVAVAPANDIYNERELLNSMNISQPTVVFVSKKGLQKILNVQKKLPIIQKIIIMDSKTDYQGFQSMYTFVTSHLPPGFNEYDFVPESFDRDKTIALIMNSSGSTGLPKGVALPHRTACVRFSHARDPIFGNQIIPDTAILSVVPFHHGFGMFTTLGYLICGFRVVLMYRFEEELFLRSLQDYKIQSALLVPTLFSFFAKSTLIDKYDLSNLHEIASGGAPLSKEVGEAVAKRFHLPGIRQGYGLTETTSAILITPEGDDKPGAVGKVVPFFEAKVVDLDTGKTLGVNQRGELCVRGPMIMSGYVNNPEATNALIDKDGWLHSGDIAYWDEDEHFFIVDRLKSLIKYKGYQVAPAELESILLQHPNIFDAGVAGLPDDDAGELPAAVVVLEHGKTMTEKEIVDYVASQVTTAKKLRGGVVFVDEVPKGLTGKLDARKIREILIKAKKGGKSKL
#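 Purified P. pyralis luciferase (10nM final) with 10uM D-luciferin and 10uM ATP (Km levels) in 50mM Tris acetate pH 7.5, 10mM Mg acetate, 0.01% Tween-20, 0.05% BSA; qHTS 6-point titration, ~60 µM downward; luminescence read.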
# Luc counter: Counterscreen for Luciferase (Kinase-Glo TM) Inhibition | Kinase-Glo luciferase, ATP luminescence, 8 min | 0.28% of 200,000 active | Potency, µM (top dose mostly 38.3 µM), for the others: at the highest dose activity change, negative = inhibition, actives largely listed as inhibitors | Luciferin 4-monooxygenase (Photuris pensylvanica), Q27757; note: % is set by controls: 0 for no effect and ±100 for the full control effect; nearly all actives have a fitted effect of over 60% in size
#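 Light output from Kinase-Glo luciferase with luciferin and 10 uM ATP in 50 mM imidazole pH 7.2, KCl, MgCl2, Tween 20, BSA; compound pin-delivered, 8-min ambient incubation, then luminescence read.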
# Rab9 prom act: qHTS Assay for Rab9 Promoter Activators; Huh7 Rab9 promoter-luciferase reporter, luminescence, 24 h; Potency, µM (series often up to 9.22 µM), for the others: at the top dose activation, negative = inhibition, actives largely listed as activators; 2.8% of 320,000 active; AID 485297, 2010; note: % of control where 0% means no effect; nearly all actives have a fitted effect of over 60% in size
#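 Cell-based reporter: Huh7 stable for Rab9 promoter-driven luciferase, plated in reduced-serum medium with 10% FBS at 1500 cells/well, compound-treated 24 h at 37 °C, luminescence read after 10 min reagent.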
# ELG1 genotox: qHTS screen for small molecules that induce genotoxicity in human embryonic kidney (HEK293T) cells expressing luciferase-tagged ELG1. AID 504466, 2011. HEK293T ELG1-luciferase reporter, luminescence, 16 h. 1.3% of 330,000 active. Potency, µM (titrated, usually from 46 µM), for inactives: top-dose activity change, positive = activation, actives largely listed as activators; note: % of control where 0% means no effect; nearly all actives have a fitted effect of over 60% in size
#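 Genotoxic stress is detected as increased luminescence from luciferase-tagged ELG1 in HEK293T cells, measured with ONE-Glo after a 16 hr treatment at 37 °C.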
# NPC1 prom act: qHTS Assay for NPC1 Promoter Activators. 2.4% of 320,000 active. Potency, µM (titrated, usually from 9.22 µM), for inactives: at the top dose activation, usual class: activators. Huh7 NPC1 promoter luciferase reporter, 24 h. AID 485313, 2010; note: % of control where 0% means no effect; nearly all actives have a fitted effect of over 60% in size
#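 Huh7 cells stably carrying NPC1 promoter–luciferase, plated in Opti-MEM with 10% FBS for 2 h, were exposed to compound in DMSO for 24 h at 37 °C; luciferase reagent was added for 10 min and luminescence read.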
# SMN2 splice up: qHTS Assay for Enhancers of SMN2 Splice Variant Expression | HEK293 SMN2-luciferase splicing reporter, luminescence, 30-36 h | Potency, µM (top dose mostly 46.1 µM), inactives show top-dose activity change, positive = activation, most hits filed as activators | 2.8% of 210,000 active; note: % of control where 0% means no effect; nearly all actives have a fitted effect of over 55% in size
#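 qHTS luciferase splicing reporter: luminescence rises when SMN2 exon 7 is included in transfected HEK293 cells. Compound exposure lasted 30-36 h at 37C, with 4.5 mM final sodium butyrate as control, followed by a ONE-Glo read.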
# An asterisk follows results filed as active; ? = inconclusive; nt = not tested or not shown. An excerpt weighted towards active compounds, which were near 7.5% of everything screened. Calls come from the whole dose curve; as a rule, active = well fitted curve in the direction sought with a large enough effect; inconclusive = small, poorly fitted or top-dose-only effect, or another doubt; inactive = no such curve, though single readings can be large; an effect the other way counts as inactive or inconclusive. Potency is the fitted concentration of half-maximal effect.
SMILES,FLuc counter,Luc counter,Rab9 prom act,ELG1 genotox,NPC1 prom act,SMN2 splice up
CSc1cccc(NC(=O)/C=C/c2ccco2)c1,19µM*,-4.4%,?,?,12.9%,45.3%
Cc1ccccc1-c1nnc(SCC(=O)N2CCCC2)o1,16.9µM*,nt,?,?,?,nt
CC1Oc2ccccc2C=C1/C=N/NC(=O)c1ccncc1 (stereo unspecified),16.9µM*,nt,-1.6%,0.1%,-0.2%,nt
CCNc1ncc2nc(C)c(=O)n(Cc3cccc(OC)c3)c2n1,nt,-2.1%,nt,nt,nt,0.5%
CC1=NN(c2cccc(F)c2)C(=O)/C1=C/c1ccc(N(C)C)cc1,5.36µM*,nt,5.9%,-3.3%,11.0%,nt
CCC(C)(C)NC(=O)/C=C/c1cnc2ccccc2n1,10.7µM*,1.3%,?,?,29.1%,?
CCc1ccc(CNC(=O)C2CCN(C(=O)c3ccc(-n4ccc5ccccc54)s3)CC2)cc1,-12.1%,nt,nt,nt,nt,nt
CCN(CC)S(=O)(=O)c1ccc(NC(=O)c2cccs2)cc1,1.7%,-0.3%,-2.7%,-1.2%,-6.2%,nt
Cc1ccc(CCNC(=O)c2ccc(CSCc3ccc(C)cc3)o2)cc1,-15.0%,nt,nt,nt,nt,nt
Cc1ccc(NC(=O)Cn2c(=O)c(CNc3ccccc3)cc3cc4c(cc32)OCCO4)cc1,1.0%,nt,nt,nt,nt,nt
C=C(C)C(=O)/C=C/c1ccc(Br)cc1,nt,0.5%,nt,nt,nt,-2.5%
N/C(=N\OC(=O)c1cccc(Br)c1)c1ccncc1,12µM*,-1.2%,20.3%,?,24.6%,16.6%
O=S(=O)(NCCc1csc2nc(-c3ccccc3)nn12)c1cccs1,-2.2%,nt,nt,nt,nt,nt
COc1cccc(C(=O)NCCn2ccc3ccccc32)c1,19µM*,-0.4%,3.98µM*,?,2.82µM*,7.94µM*
CCC(C)NC(=O)Cn1c(=O)n(-c2ccc(C)c(C)c2)c(=O)c2c3c(sc21)CCCCC3 (stereo unspecified),4.4%,nt,nt,nt,nt,-4.9%
COc1ccc2nc(NC(=O)CSc3nnc4n3C(C)(C)Cc3ccccc3-4)sc2c1,6.75µM*,-3.6%,8.0%,?,-3.6%,-5.6%
CCCCC(=O)N1CCN(c2nc3ccc(Cl)cc3s2)CC1,10.7µM*,nt,29.3%,?,?,nt
CCOc1ccc(C(=O)OCC(=O)N2CCCC2)cc1OCC,1.9%,nt,-0.2%,3.2%,-1.3%,nt
CCCN(Cc1nnc(-c2ccccc2Cl)o1)C(=O)c1cc2ccccc2o1,?,nt,2.3%,0.9%,-4.3%,nt
CN(C)c1cccc(C(=O)Nc2cccc(S(=O)(=O)NC3=NCCC3)c2)c1,21.3µM*,nt,2.24µM*,?,2.82µM*,nt
CC(=O)N1c2c(cc(Br)cc2S(=O)(=O)N2CCN(c3cccc(Cl)c3)CC2)CC1C (stereo unspecified),-9.7%,nt,nt,nt,nt,5.0%
CCCCOc1cccc(C(=O)Nc2cc(NC(=O)c3ccco3)ccc2OC)c1,?,nt,nt,nt,nt,-21.2%
O=C(N/N=C/c1sc2ccccc2c1O)c1cccc2ccccc12,16.9µM*,-0.6%,-13.3%,11.3%,-21.2%,-91.6%
Cc1cccc(-c2nc3c4c(-c5ccccc5)c(-c5ccccc5)oc4ncn3n2)c1,1.5%,nt,nt,nt,nt,-2.0%
Cc1noc(NC(=O)c2ccccc2)c1C#N,-1.7%,-0.4%,-3.6%,3.8%,7.9%,-23.6%
SMILES,FLuc counter,Luc counter,Rab9 prom act,ELG1 genotox,NPC1 prom act,SMN2 splice up
CN(Cc1ccccc1)S(=O)(=O)c1ccc(NC(=O)c2cc(=O)c3ccccc3o2)cc1,4.4%,nt,nt,nt,nt,-7.1%
CC1=Nc2cc([N+](=O)[O-])ccc2NC(C)(C)C1,-18.2%,-8.8%,5.1%,11.8%,3.0%,-14.6%
CC(=O)N1CCc2c(sc3c2c(=O)n(-c2cc(Cl)ccc2C)c(=O)n3Cc2ccccc2F)C1,2.1%,nt,nt,nt,nt,27.8%
O=C(Nc1cccc(N2CCCC2)c1)c1cccs1,16.9µM*,-3.8%,29.3%,-2.4%,21.8%,-21.9%
Cc1csc2c(N3CCN(S(=O)(=O)c4ccc(Cl)cc4)CC3)ncnc12,1.3%,nt,-5.6%,-0.6%,-2.4%,nt
CNc1cc([N+](=O)[O-])ccc1N/C=C/C(=O)c1ccc2c(c1)OCO2,-5.2%,-1.0%,10.0%,-0.1%,22.2%,6.0%
CCn1nc(-c2ccccc2)c(-c2ccccc2)c(C(=O)Nc2nc(C)c(C(=O)N(C)C)s2)c1=O,?,nt,nt,nt,nt,3.3%
Cc1cc(N=Nc2ccc(C)c(N=Nc3cc(C)c(N)cc3N)c2)c(N)cc1N,0.536µM*,nt,2.82µM*,2.31µM*,2.82µM*,nt
COc1ccc(/C=N/Nc2ccc(C(=O)O)cc2)cc1OC,1.35µM*,nt,0.316µM*,?,0.316µM*,nt
COc1ccc(C(=O)Nc2nc3c(s2)Cc2c(Br)ccc(OC)c2-3)cc1OC,-5.5%,nt,nt,nt,nt,-2.2%
Nc1nonc1-c1noc(-c2ccccc2Br)n1,16.9µM*,-3.3%,4.7%,?,13.3%,?
Clc1ccc2nc(COc3ccccc3)[nH]c2c1,12µM*,nt,?,?,-1.4%,nt
O=C(N/N=C/c1ccc2c(c1)OCO2)c1cc(-c2ccccc2Cl)nc2ccccc12,?,-1.5%,-1.9%,-0.1%,-1.7%,-13.5%
Nc1ccc(C(=O)N/N=C\c2cc(N=Nc3cccc4ccccc34)ccc2O)cc1,7.57µM*,-0.5%,1.4%,-7.1%,-7.2%,-75.5%
Cc1ccnc(NC(=O)c2ccc(Br)s2)c1,2.69µM*,nt,1.58µM*,?,1.12µM*,nt
CC1CCc2sc(C(=O)NCC(C)(C)N3CCOCC3)cc2C1 (stereo unspecified),-7.9%,nt,1.3%,-0.4%,-2.7%,nt
CN(Cc1cn(-c2ccccc2)nc1-c1cc2ccccc2o1)C(=O)CCC(=O)O,3.01µM*,3.5%,27.0%,?,17.3%,4.6%
CC(C)CNC(=O)N1CCN(S(=O)(=O)c2ccc3c(ccn3C)c2)CC1,3.3%,nt,nt,nt,nt,nt
S=c1nc(COc2ccccc2)[nH]c2ccccc12,23.9µM*,nt,?,15.5%,?,nt
C/C(=N\NC(=O)c1cc(Br)ccc1O)c1ccccn1,16.9µM*,nt,?,20.6µM*,?,nt
CC(C)C[C@@H](CC(=O)N[C@@H](CCCN)CC(=O)N[C@@H]1CCNC[C@H]1C(=O)N[C@H](CC(=O)N[C@@H](CCC(=O)O)CC(=O)O)Cc1ccccc1)NC(=O)[C@@H]1CNCC[C@H]1N,nt,0.9%,nt,nt,nt,2.4%
CC1CCC/C(=C\Nc2ccc(C(=O)O)cc2)C1=O (stereo unspecified),4.78µM*,nt,?,?,?,nt
